Activity calls are given as the source filed them.

Among the data in PubChem BioAssay are composite z-score, composite Z-score and z-score values, retold here.

For one test, the target named is Albumin (Bos taurus) (UniProt P02769). Nature of the test: bovine serum albumin binders on microarray, profiling panel, artefact control for SMM control protein annotation, biochemical, small-molecule microarray, Alexa647 label, 635/667 nm fluorescence (AID 1118).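 Note: score merges 667 nm emission intensity and signal-to-noise per printed compound spot.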 The following applies: BSA-A647 binding, fluorescence 635 nm, higher = more signal.
Sequence of Albumin (Bos taurus) (P02769 whole entry, looked up): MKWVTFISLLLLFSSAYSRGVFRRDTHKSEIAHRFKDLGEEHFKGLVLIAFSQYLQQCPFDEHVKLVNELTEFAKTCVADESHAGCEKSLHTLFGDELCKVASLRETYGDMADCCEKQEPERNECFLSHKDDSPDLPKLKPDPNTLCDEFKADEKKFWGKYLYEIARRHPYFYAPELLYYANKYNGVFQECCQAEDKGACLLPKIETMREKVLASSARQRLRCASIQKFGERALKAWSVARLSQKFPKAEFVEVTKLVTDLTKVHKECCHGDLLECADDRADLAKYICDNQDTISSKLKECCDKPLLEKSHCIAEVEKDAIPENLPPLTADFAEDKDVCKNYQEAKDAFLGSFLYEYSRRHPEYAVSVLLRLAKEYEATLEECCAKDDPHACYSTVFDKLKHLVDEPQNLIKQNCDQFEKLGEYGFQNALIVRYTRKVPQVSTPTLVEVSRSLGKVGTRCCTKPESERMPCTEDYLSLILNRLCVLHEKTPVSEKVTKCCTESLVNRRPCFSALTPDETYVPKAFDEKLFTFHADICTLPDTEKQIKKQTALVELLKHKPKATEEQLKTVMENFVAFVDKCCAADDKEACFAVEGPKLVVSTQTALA
Test [1] is described as follows: small-molecule microarray binders of probe aXIP, primary screen, biochemical, NeuroSMM set, 635/667 nm fluorescence (AID 1119).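 Note: probe is the protein aXip251-270 applied at 1 µg/mL to compound-printed slides; binding of probe to printed compounds measured as 667 nm fluorescence plus signal to noise.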 The following applies: higher = more signal, called active from +8 up or from −8 down.
A short description of test [2]: small-molecule binders of probe aNOTCH3, primary screen, biochemical, small-molecule microarray, 635/667 nm fluorescence (AID 1120).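 Note: probe is a biotin-tagged antibody raised against NOTCH3 rather than NOTCH3 protein; score merges spot fluorescence near 667 nm with spot signal to noise.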 The following applies: higher = more signal.
Test [3] in a line: small-molecule binders of probe aNOTCH2, primary screen, biochemical, small-molecule microarray, 635/667 nm fluorescence (AID 1121).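 Note: score merges feature fluorescence read at 667 nm with its signal to noise.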 The following applies: higher = more signal.
Test [4] has as its target Carbonic anhydrase 2 (Homo sapiens) (UniProt P00918). Nature of the test: CAII small-molecule binders, profiling panel, biochemical, small-molecule microarray, Alexa647-labelled CAII (AID 1122). The following applies: CAII-A647 binding fluorescence, higher = more signal.
A short description of test [5]: COS7 lysate on small-molecule microarray, probe aHis, 635 nm (AID 1123).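 Note: z-score combines 667nm fluorescence intensity with signal-to-noise per printed compound spot.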 The following applies: COS7 cell lysate, fluorescence, higher = more signal.
The nature of test [6]: compound binding in COS7 lysate, probe aLAP1, primary screen, cell lysate, small-molecule microarray (AID 1124).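 Note: lysate comes from COS7 cells expressing LAP1 and is applied at 0.3 µg/mL; score merges spot fluorescence near 667 nm with signal-to-noise over triplicate slides.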 The following applies: probe aLAP1, fluorescence, higher = more signal.
The next test deals with Sam68 (KHDRBS1). Nature of the test: Sam68 small-molecule binders, primary screen, biochemical, small-molecule microarray, 635 nm fluorescence (AID 1125).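 Note: score merges 667 nm channel intensity with signal to noise over triplicate slides.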 The following applies: small-molecule microarray binding, higher = more signal.
For test [7], the system named is Chordin-like protein 2 (CHRDL2). Nature of the test: CHRDL2 small-molecule binders, primary screen, biochemical, small-molecule microarray, 635 nm fluorescence (AID 1126).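 Note: printed compound slides probed with Chrdl2 protein at 4 µg/mL for 1 h at 4 C; score merges 667 nm emission intensity with signal to noise over three replicate slides.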 The following applies: small-molecule microarray binding, fluorescence 635 nm; higher = more signal.
The target in test [8] is Concanavalin-A (Canavalia ensiformis) (UniProt P02866). Nature of the test: ConA small-molecule binders, primary screen, artefact control for SMM control protein annotation, biochemical, small-molecule microarray, Alexa647 label, 635 nm (AID 1127).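 Note: z combines 667 nm emission intensity with signal-to-noise across three replicate slides.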 The following applies: ConA-A647 binding fluorescence, higher = more signal.
Sequence of Concanavalin-A (Canavalia ensiformis) (P02866 whole entry, looked up): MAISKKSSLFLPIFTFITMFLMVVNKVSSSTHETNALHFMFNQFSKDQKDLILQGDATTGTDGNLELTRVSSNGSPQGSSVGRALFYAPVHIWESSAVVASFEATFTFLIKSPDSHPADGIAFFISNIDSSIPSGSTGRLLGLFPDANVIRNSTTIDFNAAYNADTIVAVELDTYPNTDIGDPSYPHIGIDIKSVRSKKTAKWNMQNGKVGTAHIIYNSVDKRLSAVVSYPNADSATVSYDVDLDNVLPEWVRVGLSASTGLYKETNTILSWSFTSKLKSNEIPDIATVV
The nature of test [9]: anti-His antibody binders, primary screen, artefact control for SMM control protein annotation, biochemical, small-molecule microarray, 635 nm fluorescence (AID 1128).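 Note: score merges feature fluorescence with signal-to-noise for each printed compound spot.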 The following applies: anti-His Alexa647 antibody binding, higher = more signal.
Test [10] deals with Human papillomavirus type 1a E7 protein (residues 1-88). Nature of the test: HPV1a E7 small-molecule binders, primary screen, biochemical, small-molecule microarray, residues 1-88, 635 nm (AID 1129). The following applies: small-molecule microarray binding, fluorescence 635 nm; higher = more signal.
The target of test [11] is Focal adhesion kinase 1 (Homo sapiens) (UniProt Q05397). Nature of the test: small-molecule microarray binders of FAK, primary screen, biochemical, 635/667 nm fluorescence, BSA, DTT (AID 1130).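 Note: composite of spot emission at 667 nm and signal to noise over triplicate slides.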 The following applies: PTK2 binding, 635 nm fluorescence, higher = more signal.
Sequence of Focal adhesion kinase 1 (Homo sapiens) (Q05397 whole entry, looked up): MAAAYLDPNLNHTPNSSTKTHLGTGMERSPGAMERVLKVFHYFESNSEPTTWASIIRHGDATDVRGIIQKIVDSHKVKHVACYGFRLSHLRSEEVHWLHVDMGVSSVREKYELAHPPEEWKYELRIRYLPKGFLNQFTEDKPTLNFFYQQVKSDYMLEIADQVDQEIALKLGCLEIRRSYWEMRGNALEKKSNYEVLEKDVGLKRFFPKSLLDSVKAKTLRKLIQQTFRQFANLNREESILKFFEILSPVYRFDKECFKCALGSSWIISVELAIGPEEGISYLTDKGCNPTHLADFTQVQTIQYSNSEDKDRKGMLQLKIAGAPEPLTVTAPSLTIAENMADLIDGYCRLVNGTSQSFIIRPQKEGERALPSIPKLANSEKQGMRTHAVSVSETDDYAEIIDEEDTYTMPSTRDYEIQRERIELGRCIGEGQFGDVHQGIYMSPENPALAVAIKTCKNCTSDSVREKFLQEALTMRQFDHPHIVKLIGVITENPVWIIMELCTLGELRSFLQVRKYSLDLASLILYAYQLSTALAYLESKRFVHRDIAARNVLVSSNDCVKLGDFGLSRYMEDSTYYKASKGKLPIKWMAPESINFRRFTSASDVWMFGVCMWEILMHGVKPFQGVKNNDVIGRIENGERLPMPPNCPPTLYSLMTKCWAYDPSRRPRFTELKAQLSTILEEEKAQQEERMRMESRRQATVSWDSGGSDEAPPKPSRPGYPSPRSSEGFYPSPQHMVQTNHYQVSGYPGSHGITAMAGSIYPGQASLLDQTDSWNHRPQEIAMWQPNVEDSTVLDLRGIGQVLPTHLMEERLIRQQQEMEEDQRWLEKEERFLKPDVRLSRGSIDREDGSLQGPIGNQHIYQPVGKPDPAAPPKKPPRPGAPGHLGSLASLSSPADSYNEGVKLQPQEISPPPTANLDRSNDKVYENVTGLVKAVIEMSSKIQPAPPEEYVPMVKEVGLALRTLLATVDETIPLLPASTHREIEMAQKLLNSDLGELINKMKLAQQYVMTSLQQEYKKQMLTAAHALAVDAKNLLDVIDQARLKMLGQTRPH
Test [12] has as its system Fibrinogen (Alexa647-labelled). Nature of the test: fibrinogen binders on compound microarrays, profiling panel, artefact control for SMM control-protein annotation, biochemical, small-molecule microarray, 635/667 nm fluorescence (AID 1131).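 Note: z-score merges 667 nm fluorescence with per-spot signal-to-noise over triplicate slides.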 The following applies: fibrinogen-A647 binding fluorescence, higher = more signal.
In test [13] the target is Follistatin (Homo sapiens) (UniProt P19883). Nature of the test: follistatin binders on small-molecule microarrays, primary screen, biochemical, small-molecule microarray, 635/667 nm fluorescence (AID 1132). The following applies: FST binding, 635 nm fluorescence, higher = more signal.
Sequence of Follistatin (Homo sapiens) (P19883 whole entry, looked up): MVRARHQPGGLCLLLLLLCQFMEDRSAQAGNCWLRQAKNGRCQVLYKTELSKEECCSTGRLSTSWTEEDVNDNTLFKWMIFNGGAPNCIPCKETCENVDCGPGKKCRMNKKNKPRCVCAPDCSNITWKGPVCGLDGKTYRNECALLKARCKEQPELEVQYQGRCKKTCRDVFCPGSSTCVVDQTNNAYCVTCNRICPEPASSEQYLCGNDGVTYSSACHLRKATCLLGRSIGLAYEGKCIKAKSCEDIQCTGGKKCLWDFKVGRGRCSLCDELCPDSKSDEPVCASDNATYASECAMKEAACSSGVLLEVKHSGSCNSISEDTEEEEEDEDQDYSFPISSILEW
Test [14] deals with Fibroblast growth factor 2 (Homo sapiens) (UniProt P09038). Nature of the test: FGF2 binders on small-molecule microarrays, primary screen, biochemical, small-molecule microarray, 635/667 nm fluorescence (AID 1133). The following applies: small-molecule microarray binding, FGF2, fluorescence 635/667; higher = more signal.
Sequence of Fibroblast growth factor 2 (Homo sapiens) (P09038 whole entry, looked up): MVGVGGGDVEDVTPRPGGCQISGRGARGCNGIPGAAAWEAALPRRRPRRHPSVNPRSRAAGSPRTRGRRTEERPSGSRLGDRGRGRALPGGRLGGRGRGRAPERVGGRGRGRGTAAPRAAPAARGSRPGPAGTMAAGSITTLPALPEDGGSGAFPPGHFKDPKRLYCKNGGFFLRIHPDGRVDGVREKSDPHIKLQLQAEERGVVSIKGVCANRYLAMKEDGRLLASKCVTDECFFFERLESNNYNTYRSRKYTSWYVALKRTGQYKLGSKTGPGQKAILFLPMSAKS
Test [15] in a line: mitochondrial membrane potential change in A549 cells, profiling panel, cell-based, JC-1 fluorescence, basal, 24 h, 100 nL (AID 1138).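 Note: A549 lung adenocarcinoma cells under basal conditions with no added stimulus; test concentration not given here.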 The following applies: higher = more signal.
Another test has as its system Lefty1. Nature of the test: Lefty1 binders on small-molecule microarrays, primary screen, biochemical, small-molecule microarray, 635/667 nm fluorescence (AID 1139). The following applies: small-molecule microarray binding, fluorescence 635/667; higher = more signal.
In test [16] the test system is wheat germ agglutinin (Triticum aestivum), Alexa647-labelled. Nature of the test: wheat germ agglutinin binders on compound microarrays, profiling panel, artefact control for SMM control-protein annotation, biochemical, small-molecule microarray, 635/667 nm fluorescence (AID 1140).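 Note: score merges 667 nm feature emission with signal to noise over triplicate slides.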 The following applies: WGA-A647 binding, 635 nm fluorescence, higher = more signal.
Test [17] has as its target Luciferin 4-monooxygenase (Photinus pyralis) (UniProt P08659). Nature of the test: firefly luciferase enzyme inhibitors, primary screen, biochemical, luminescence, purified enzyme, 2006 set (AID 1141).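 Note: cell-free assay with purified firefly luciferase at 100 ng per well in PBS; test concentration not given here.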 The following applies: SteadyGlo luminescence, 30 min, higher = more signal, called active from +8 up or from −8 down.

Sequence of Luciferin 4-monooxygenase (Photinus pyralis) (P08659 whole entry, looked up): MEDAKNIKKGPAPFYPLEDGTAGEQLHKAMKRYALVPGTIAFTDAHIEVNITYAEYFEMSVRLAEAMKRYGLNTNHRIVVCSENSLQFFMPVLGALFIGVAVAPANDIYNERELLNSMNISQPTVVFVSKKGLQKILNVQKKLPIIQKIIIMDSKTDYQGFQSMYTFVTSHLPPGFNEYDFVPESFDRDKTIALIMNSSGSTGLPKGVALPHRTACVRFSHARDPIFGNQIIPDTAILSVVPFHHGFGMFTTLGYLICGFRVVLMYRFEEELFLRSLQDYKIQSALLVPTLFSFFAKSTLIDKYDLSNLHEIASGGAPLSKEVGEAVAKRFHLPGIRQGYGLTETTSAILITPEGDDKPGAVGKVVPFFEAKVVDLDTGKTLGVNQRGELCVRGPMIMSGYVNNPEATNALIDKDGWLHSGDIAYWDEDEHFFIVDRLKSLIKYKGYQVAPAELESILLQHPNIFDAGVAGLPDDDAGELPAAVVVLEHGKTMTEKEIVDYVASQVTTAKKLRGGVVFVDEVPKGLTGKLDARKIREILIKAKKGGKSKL

`CCCCC(=C=CC[C@H](O)c1ccc(OCCO)cc1)CCO`: the composite z-score with Albumin (Bos taurus) was 0.837; in [2], -0.121; in test [3], -0.0795; in test [4], 0.694; in [5], 1.55; in test [6] it was 0.251. The composite z-score in the test with Sam68 (KHDRBS1) is 0.195; in test [7], -1.13; in test [8], -0.727; in test [9], -0.582; in test [10], 0.0547; in test [11], 0.0832. For the same compound, the composite z-score in test [12] is -1.64; in test [13] it was -0.232; in test [14], -0.674; with Lefty1, 0.282; in [16] it was 0.717. The composite Z-score in [1] was 0.0311 (inactive). In addition, the z-score was 0.25 in test [15] and -0.98 (inactive) in test [17].
Turning to `CC(C)c1ccc(NN2C(C(O)c3ccc(C#N)cc3)C=CC3C(=O)N(c4ccccc4)C(=O)C32)cc1` (stereo not given), the composite z-score is 1.04 with Albumin (Bos taurus); 0.33 in test [2]; -0.0296 in test [3]; 0.358 in test [4]; 2.84 in [5]; 0.982 in [6]. Besides, the composite z-score turned out to be 1.3 in the test with Sam68 (KHDRBS1); 0.0494 in test [7]; 0.926 in test [8]; 0.433 in test [9]; 1.21 in test [10]; 1.97 in test [11]. Besides, the composite z-score in test [12] is 1.04; in test [13] it was 1.01; in [14], -0.14; in the test on Lefty1, -0.278; in test [16], 0.949. In addition, the composite Z-score in [1] is 0.238 (inactive). The z-score in test [15] is -0.131; in test [17], -0.973 (inactive).
For the compound `N[C@@H](Cc1ccccc1)C(=O)NCc1cn(Cc2ccccc2)nn1`, the composite z-score is -0.337 with Albumin (Bos taurus); -0.0656 in test [2]; -0.101 in [3]; 0.431 in [4]; -0.276 in [5]; -0.0884 in test [6]. The composite z-score in the test with Sam68 (KHDRBS1) was -0.341; in test [7] it was 0.849; in test [8] it was -0.0527; in test [9], 0.615; in test [10], -0.096; in [11], -0.519. Also, the composite z-score in [12] worked out at 0.395; in test [13], 1.15; in test [14] it was 0.416; with Lefty1, 0.2; in test [16], 0.309. Besides, the composite Z-score in test [1] is 0.961 (inactive). Also, the z-score in [15] was 0.154; in test [17] it was -0.352 (inactive).
Consider `COC(=O)[C@@]1(Cc2ccc(OC)cc2)[C@H]2c3cc(C(=O)N4CCCC4)n(CCO)c3C[C@H]2CN1C(=O)c1ccccc1`, for which the composite z-score stood at 0.245 in the test with Albumin (Bos taurus); 0.302 in test [2]; 0.0918 in test [3]; 0.847 in [4]; 2.46 in [5]; 0.57 in [6]. The composite z-score was 0.827 in the test on Sam68 (KHDRBS1); -0.0307 in test [7]; 0.716 in [8]; 0.603 in test [9]; 1.18 in [10]; 1.05 in test [11]. For the same compound, the composite z-score in test [12] is 0.875; in test [13], 0.113; in [14], -0.2; in the test on Lefty1 it was -0.539; in test [16], 1.03. Moreover, the composite Z-score in test [1] is -0.423 (inactive). Moreover, the results for the z-score in test [15] and in test [17] were -0.117 and 1.01 (inactive), respectively.
For the compound `CCOC(=O)C1=C[C@@H](C(C)C)N(S(=O)(=O)c2ccc(C)cc2)[C@H]1c1ccc(C(F)(F)F)cc1`, the composite z-score is 0.665 with Albumin (Bos taurus); 0.256 in test [2]; -0.0438 in test [3]; 0.173 in test [4]; 2.52 in [5]; 0.327 in test [6]. Moreover, the composite z-score in the test with Sam68 (KHDRBS1) was found to be 1.31; in test [7] it was 0.106; in [8], 1.05; in [9], 0.922; in test [10], 1.22; in test [11] it was 0.224. In addition, the composite z-score in test [12] amounted to 0.975; in [13] it was 0.929; in test [14], 0.604; in the test on Lefty1, 0.895; in test [16], 0.909. Further, in [1], the composite Z-score is 0.559 (inactive). For the same compound, the values for the z-score in test [15] and in test [17] were 2.67 and 0.612 (inactive), respectively.
As to `COC(=O)[C@@]1(Cc2ccc(F)cc2)[C@H]2c3cc(C(=O)N(C)C)n(CCc4ccc(OC)c(Br)c4)c3C[C@H]2CN1C(=O)c1ccccc1`, the composite z-score with Albumin (Bos taurus) turned out to be 0.939; in [2], 0.613; in test [3], 0.363; in test [4], 0.487; in test [5], 1.44; in test [6], 0.0915. Moreover, the composite z-score with Sam68 (KHDRBS1) is -0.111; in test [7], -0.66; in test [8], 0.793; in test [9] it was 1.18; in test [10], 0.902; in [11], 0.178. For the same compound, the composite z-score is 0.626 in [12]; -0.0313 in test [13]; -0.433 in [14]; -0.337 in the test on Lefty1; 0.187 in test [16]. Moreover, the composite Z-score in test [1] was 0.562 (inactive). The z-score in [15] is -0.638; in [17], -0.499 (inactive).
